Laboratory results published in the supplement of paper PMC6555819.

Experiments:
Assay in all cases: PBM binding z-score (relative to random genomic background probes); higher = stronger binding; sequences stand for … in GC…GCGATTGACAGCGTAGAATGAAGG
[1] = system: RARb homodimer (NR concentration 270 nM)
In short: (§1)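 Ligand-free nuclear receptor dimers were applied to custom Agilent 4×180K protein-binding microarrays whose double-stranded probes carried direct-repeat seeds, single-nucleotide variants, half-site ablations and random human genomic background sequences in 34-nt variable regions. Incubation lasted 1 h. Binding z-scores were computed against the random background probes from regression-normalized fluorescence.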

[2] = system: RARg:RXRa (NR concentration 270 nM, RXRa partner concentration 90 nM)
In short: as §1

[3] = system: RARg homodimer (NR concentration 270 nM)
In short: as §1

[4] = system: RXRa DBDmut IVT, anti-RXR (DBD mutation: RXRa K156A/R161A, NR concentration 90 nM)
In short: as §1

[5] = system: RXRa homodimer (NR concentration 180 nM)
In short: as §1

[6] = system: THRa:RXRa (NR concentration 90 nM, RXRa partner concentration 90 nM)
In short: as §1

[7] = system: THRa homodimer (NR concentration 90 nM)
In short: as §1

[8] = system: VDR homodimer (NR concentration 270 nM)
In short: as §1

| Sequence | PBM binding z-score [1] | PBM binding z-score [2] | PBM binding z-score [3] | PBM binding z-score [4] | PBM binding z-score [5] | PBM binding z-score [6] | PBM binding z-score [7] | PBM binding z-score [8] |
| --- | --- | --- | --- | --- | --- | --- | --- | --- |
| GATACAGGGTCAGCTAGAGGCCAGAGTCTGGAAA | 3.39 | 6.56 | 5.07 | 1.7 | 4.07 | 2.9 | 0.144 | 0.522 |
| GGAACGAGGGCAAGTTGATAGCTGAGTTTGATGG | 1.5 | 1.45 | 2.07 | 2.58 | 0.669 | 1.09 | 0.0146 | 1.84 |
| TCATACAGGTAATACAGGTGAAAGTCGGCATCTA | 0.84 | 0.731 | 0.586 | 1.65 | 1.23 | 1.18 | 0.583 | 0.391 |
| CCTCAGAGGACAGAAGGTCAGAGCTGTCCGCTTT | 3.51 | 3.95 | 3.91 | 0.625 | 2.1 | 1.95 | -0.0422 | 0.12 |
| TCTGCTAGGTCAACGATGGTCAGCAAATCTGCTA | 3.35 | 3.94 | 5.26 | 0.984 | 2.45 | 3.17 | 0.756 | -0.402 |
| CCGACTGGGGCATAAGGGTACCATAAGCCAGCCC | 0.3 | 0.401 | 0.239 | -0.871 | 0.269 | -0.0868 | -0.457 | -0.543 |
| TCATATAGGTAATACAAGTGAAAGTCGGCATCTA | 0.148 | 0.857 | 0.72 | 2.07 | 1.23 | 0.601 | 0.0151 | 0.435 |
